Results taken from PMC7862700, “An all-to-all approach to the identification of sequence-specific readers for epigenetic DNA modifications on cytosine”.

Assays:
Experiment in all cases: DAPPL (digital affinity profiling via proximity ligation, sequencing); 10 mM Tris-HCl pH 7.5, 50 mM NaCl, 1 mM DTT, 4% glycerol, room temperature, 30 min; GST-TFs on glutathione beads, 16-mer random dsDNA library, 0.1% formaldehyde crosslink after washing; high values mean tight binding
FEV = molecular target: T1, FEV (Homo sapiens, UniProt Q99581 1-238); details: protein: recombinant; tags: N-terminal GST; dsDNA, one strand shown
T1 sequence: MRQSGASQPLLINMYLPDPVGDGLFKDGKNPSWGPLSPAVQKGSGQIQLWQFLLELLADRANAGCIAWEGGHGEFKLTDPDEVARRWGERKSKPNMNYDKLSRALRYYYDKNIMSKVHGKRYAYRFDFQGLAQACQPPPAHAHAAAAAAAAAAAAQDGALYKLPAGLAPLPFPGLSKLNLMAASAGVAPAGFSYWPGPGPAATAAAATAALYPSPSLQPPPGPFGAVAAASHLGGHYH
Method in brief: (§1)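 Human transcription factors carrying a GST fusion were produced in yeast, bound to glutathione beads, tagged with DNA barcodes and pooled together with a tag-only sample. Each pool was held with 200 nmole of a random double-stranded 16-mer DNA library in Tris/NaCl/DTT/glycerol buffer for 30 min at room temperature, then washed, crosslinked in 0.1% formaldehyde, proximity-ligated with BsaI/T4 ligase (1 h, 37 °C), PCR-amplified and sequenced on an Illumina NextSeq500. Binding signal is the read frequency of each hexamer for a given factor divided by its frequency in the tag-only sample.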

ETV5 = ETV5 (Homo sapiens, UniProt P41161 1-510); details: protein: recombinant; tags: N-terminal GST; dsDNA, one strand shown
Chain of ETV5 (P41161 whole entry): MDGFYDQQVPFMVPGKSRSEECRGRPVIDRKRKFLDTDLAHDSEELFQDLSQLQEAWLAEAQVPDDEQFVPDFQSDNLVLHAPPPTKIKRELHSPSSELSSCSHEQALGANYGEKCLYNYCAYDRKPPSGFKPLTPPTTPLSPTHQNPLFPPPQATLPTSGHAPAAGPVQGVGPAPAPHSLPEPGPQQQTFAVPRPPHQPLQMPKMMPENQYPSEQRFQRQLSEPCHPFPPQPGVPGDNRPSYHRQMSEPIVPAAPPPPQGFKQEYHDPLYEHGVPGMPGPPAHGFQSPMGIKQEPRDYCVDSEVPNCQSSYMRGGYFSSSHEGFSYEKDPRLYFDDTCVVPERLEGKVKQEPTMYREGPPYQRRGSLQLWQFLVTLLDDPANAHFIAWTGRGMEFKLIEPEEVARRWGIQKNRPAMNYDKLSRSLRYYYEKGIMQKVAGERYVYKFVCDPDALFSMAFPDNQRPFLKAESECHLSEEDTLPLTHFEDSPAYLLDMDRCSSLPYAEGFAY
Method in brief: as §1

HSF1 = HSF1 (Homo sapiens, UniProt Q00613 1-529); details: protein: recombinant; tags: N-terminal GST; chain copies: 3; dsDNA, one strand shown
Chain of HSF1 (Q00613 whole entry): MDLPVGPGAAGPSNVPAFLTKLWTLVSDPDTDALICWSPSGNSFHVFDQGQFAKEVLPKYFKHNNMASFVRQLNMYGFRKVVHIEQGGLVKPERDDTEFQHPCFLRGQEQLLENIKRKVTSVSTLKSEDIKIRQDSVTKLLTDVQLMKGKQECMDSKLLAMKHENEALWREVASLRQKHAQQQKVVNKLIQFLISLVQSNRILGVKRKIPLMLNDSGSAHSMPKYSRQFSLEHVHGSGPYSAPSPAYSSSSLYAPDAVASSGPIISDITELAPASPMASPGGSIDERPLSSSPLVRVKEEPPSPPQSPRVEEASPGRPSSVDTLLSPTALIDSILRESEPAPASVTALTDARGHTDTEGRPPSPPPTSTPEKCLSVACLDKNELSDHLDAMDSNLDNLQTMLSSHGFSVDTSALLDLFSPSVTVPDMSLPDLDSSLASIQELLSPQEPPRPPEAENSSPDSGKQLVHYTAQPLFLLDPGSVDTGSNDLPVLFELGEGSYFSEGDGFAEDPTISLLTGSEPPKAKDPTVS
Method in brief: as §1

SPIC = molecular target: T2, SPIC (Homo sapiens, UniProt Q8N5J4 1-248); details: protein: recombinant; tags: N-terminal GST; dsDNA, one strand shown
T2 sequence: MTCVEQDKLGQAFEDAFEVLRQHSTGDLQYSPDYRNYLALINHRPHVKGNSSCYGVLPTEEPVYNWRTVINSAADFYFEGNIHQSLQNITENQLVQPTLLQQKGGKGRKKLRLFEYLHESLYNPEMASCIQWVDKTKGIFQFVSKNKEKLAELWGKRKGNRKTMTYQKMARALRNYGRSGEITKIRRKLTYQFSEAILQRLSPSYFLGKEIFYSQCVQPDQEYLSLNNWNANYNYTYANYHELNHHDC
Method in brief: as §1

ELF4 = ELF4 (Homo sapiens, UniProt Q99607 1-663); details: protein: recombinant; tags: N-terminal GST; dsDNA, one strand shown
Chain of ELF4 (Q99607 whole entry): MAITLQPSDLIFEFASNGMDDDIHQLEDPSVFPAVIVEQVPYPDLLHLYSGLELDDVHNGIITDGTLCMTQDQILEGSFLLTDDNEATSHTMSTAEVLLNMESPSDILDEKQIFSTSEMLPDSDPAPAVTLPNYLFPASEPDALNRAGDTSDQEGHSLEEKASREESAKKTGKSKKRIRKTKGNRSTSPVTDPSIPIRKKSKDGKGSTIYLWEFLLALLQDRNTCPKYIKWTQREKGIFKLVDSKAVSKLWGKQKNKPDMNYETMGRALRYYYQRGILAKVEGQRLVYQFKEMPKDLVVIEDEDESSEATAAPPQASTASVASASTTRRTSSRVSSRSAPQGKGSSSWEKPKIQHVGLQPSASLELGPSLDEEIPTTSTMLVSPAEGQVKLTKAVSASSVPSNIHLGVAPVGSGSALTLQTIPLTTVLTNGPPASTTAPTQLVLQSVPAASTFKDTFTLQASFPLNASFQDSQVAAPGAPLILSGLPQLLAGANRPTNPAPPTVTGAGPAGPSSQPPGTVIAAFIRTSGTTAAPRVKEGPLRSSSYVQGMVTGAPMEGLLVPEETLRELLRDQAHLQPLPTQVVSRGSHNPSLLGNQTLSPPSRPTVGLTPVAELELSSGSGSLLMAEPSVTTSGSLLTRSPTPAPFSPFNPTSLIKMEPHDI
Method in brief: as §1

ELK4 = molecular target: T3, ELK4 (Homo sapiens, UniProt P28324-2 1-405); details: protein: recombinant; tags: N-terminal GST; dsDNA, one strand shown
T3 sequence: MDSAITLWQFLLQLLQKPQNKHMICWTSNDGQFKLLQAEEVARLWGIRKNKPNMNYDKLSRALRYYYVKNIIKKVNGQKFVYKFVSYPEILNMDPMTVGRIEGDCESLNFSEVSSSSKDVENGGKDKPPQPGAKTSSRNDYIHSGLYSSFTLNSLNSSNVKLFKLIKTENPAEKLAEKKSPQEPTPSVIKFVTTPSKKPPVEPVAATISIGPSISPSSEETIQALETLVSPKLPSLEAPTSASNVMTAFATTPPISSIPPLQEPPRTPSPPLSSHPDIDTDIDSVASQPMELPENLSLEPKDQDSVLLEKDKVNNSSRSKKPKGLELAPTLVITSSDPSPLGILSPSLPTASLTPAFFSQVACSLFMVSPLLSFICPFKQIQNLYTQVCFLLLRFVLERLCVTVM
Method in brief: as §1

ETV2 = molecular target: T4, ETV2 (Homo sapiens, UniProt O00321 1-342); details: protein: recombinant; tags: N-terminal GST; dsDNA, one strand shown
T4 sequence: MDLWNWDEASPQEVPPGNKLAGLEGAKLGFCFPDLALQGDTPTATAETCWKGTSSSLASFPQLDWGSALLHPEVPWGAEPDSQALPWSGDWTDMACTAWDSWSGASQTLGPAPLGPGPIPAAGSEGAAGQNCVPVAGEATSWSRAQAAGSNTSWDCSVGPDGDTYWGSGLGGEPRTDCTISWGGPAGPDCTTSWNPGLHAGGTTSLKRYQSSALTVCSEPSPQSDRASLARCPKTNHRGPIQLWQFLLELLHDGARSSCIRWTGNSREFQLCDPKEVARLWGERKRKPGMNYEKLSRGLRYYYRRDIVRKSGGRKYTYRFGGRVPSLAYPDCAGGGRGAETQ
Method in brief: as §1

ELF3 = molecular target: T5, ELF3 (Homo sapiens, UniProt P78545 1-371); details: protein: recombinant; tags: N-terminal GST; dsDNA, one strand shown
T5 sequence: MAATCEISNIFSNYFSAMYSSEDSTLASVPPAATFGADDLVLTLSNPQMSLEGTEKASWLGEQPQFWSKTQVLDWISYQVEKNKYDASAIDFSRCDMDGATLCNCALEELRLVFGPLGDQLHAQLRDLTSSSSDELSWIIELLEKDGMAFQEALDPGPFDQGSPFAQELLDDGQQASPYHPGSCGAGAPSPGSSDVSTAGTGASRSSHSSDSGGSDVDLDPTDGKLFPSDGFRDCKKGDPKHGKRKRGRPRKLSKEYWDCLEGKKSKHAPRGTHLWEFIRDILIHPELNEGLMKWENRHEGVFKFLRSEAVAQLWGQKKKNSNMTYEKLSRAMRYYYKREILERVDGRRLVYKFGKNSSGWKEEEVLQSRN
Method in brief: as §1

ETV1 = ETV1 (Homo sapiens, UniProt P50549 1-477); details: protein: recombinant; tags: N-terminal GST; dsDNA, one strand shown
Chain of ETV1 (P50549 whole entry): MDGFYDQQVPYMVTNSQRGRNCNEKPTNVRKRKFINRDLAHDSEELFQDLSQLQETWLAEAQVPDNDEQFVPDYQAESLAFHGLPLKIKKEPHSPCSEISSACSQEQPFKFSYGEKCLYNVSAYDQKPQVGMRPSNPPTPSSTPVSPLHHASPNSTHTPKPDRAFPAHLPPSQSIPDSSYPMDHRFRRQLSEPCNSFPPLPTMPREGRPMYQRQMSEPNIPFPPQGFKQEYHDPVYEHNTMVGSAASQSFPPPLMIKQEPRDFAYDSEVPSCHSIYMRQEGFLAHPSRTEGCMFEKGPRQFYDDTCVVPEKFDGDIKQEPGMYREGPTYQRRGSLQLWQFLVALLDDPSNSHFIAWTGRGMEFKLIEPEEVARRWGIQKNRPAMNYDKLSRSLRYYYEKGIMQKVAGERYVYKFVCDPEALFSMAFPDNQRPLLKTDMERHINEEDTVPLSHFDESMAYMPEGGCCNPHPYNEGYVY
Method in brief: as §1

**Q.** Which binding signal (FEV) does the source give for GTGTTC here?
**A.** 1.08 fold enrichment (6-mer frequency, TF over GST control)

**Q.** What about the binding signal (ETV5) of the same sequence?
**A.** 1.14 fold enrichment (6-mer frequency, TF over GST control)

**Q.** And the binding signal (HSF1)?
**A.** 1.12 fold enrichment (6-mer frequency, TF over GST control)

**Q.** What about the binding signal (SPIC) of the same sequence?
**A.** 1.36 fold enrichment (6-mer frequency, TF over GST control)

**Q.** And the binding signal (ELF4)?
**A.** 1.12 fold enrichment (6-mer frequency, TF over GST control)

**Q.** And the binding signal (ELK4)?
**A.** 1.25 fold enrichment (6-mer frequency, TF over GST control)

**Q.** What about the binding signal (ETV2) of the same sequence?
**A.** 1.15 fold enrichment (6-mer frequency, TF over GST control)

**Q.** What about the binding signal (ELF3) of the same sequence?
**A.** 1.19 fold enrichment (6-mer frequency, TF over GST control)

**Q.** What about the binding signal (ETV1) of the same sequence?
**A.** 1.14 fold enrichment (6-mer frequency, TF over GST control)
